Records with an inconclusive call do not appear. Where a call stands in place of a potency, no number is given. The source made the active and inactive calls. Calls come from the whole dose curve; as a rule, active = well fitted curve in the direction sought with a large enough effect; inconclusive = small, poorly fitted or top-dose-only effect, or another doubt; inactive = no such curve, though single readings can be large; an effect the other way counts as inactive or inconclusive.
Assays:
[1] = qHTS of pediatric cancer cell lines to identify multiple opportunities for drug repurposing: Primary screen for RD cells (AID 1347104); note: nearly all actives have a fitted effect of over 55% in size; note: potency is the fitted concentration of half-maximal effect
How it was run: (§1)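 Cells plated at 500-1,000/well in growth medium, compounds added after 5 h. MIPE tested at 11 points (from 0.78 nM), NPC at 8 points (from 0.59 nM). CellTiter-Glo luminescence after 48 h; concentration-response curves from primary screen.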

[2] = qHTS of pediatric cancer cell lines to identify multiple opportunities for drug repurposing: Primary screen for MG 63 (6-TG R) cells (AID 1347105); note: nearly all actives have a fitted effect of over 50% in size; note: potency is the fitted concentration of half-maximal effect
How it was run: as §1

[3] = qHTS of pediatric cancer cell lines to identify multiple opportunities for drug repurposing: Primary screen for control Hh wild type fibroblast cells (AID 1347106); note: nearly all actives have a fitted effect of over 55% in size; note: potency is the fitted concentration of half-maximal effect
How it was run: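 Cells (500-1,000/well) in growth media were settled 5 h at 37 degrees C, then given compounds for 48 h. Viability was read as CellTiter-Glo luminescence. Primary runs used MIPE at 11 points (0.78 nM-46 µM) and NPC at 8 points (0.59 nM-46 µM); follow-ups used 11 points.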

[4] = qHTS of pediatric cancer cell lines to identify multiple opportunities for drug repurposing: Primary screen for Rh30 cells (AID 1347107); note: series mostly up to about 46 µM; nearly all actives have a fitted effect of over 75% in size
How it was run: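 Viability after 48 h compound treatment at 37C, 500-1,000 cells/well, read as ATP luminescence with CellTiter-Glo. Primary screens used 11-point (MIPE, 0.78 nM-46 µM) or 8-point (NPC, 0.59 nM-46 µM) final concentrations; follow-up screens used 11-point dilutions.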

[5] = qHTS of pediatric cancer cell lines to identify multiple opportunities for drug repurposing: Primary screen for Rh41 cells (AID 1347108);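 note: series mostly up to about 46 µM; luminescence drop marks cytotoxic hits; nearly all actives have a fitted effect of over 70% in size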
How it was run: as §1

| SMILES | Potency [1] | Potency [2] | Potency [3] | Potency [4] | Potency [5] |
| --- | --- | --- | --- | --- | --- |
| CC(C)(C)NC[C@H](O)COc1nsnc1N1CCOCC1 | inactive | inactive | inactive | inactive | inactive |
| COc1ccc(S(=O)(=O)N2c3ccc(Cl)cc3[C@@](O)(c3ccccc3Cl)[C@H]2C(=O)N2CCC[C@@H]2C(N)=O)cc1OC | inactive | inactive | inactive | inactive | inactive |
| O=C(O)CCC(=O)Nc1ccc(S(=O)(=O)Nc2nccs2)cc1 | inactive | inactive | inactive | inactive | inactive |
| CC(C)(C)NC[C@H](O)COc1cccc2c1CCCC2=O | inactive | inactive | inactive | inactive | – |
| O=S(=O)(O)c1ccc(O)cc1 | inactive | inactive | inactive | inactive | inactive |
| CCOc1cc(OCC)c(C(=O)CCC(=O)O)cc1OCC | inactive | inactive | inactive | inactive | inactive |
| CC(=O)OCC(=O)[C@H]1CC[C@H]2[C@@H]3CCC4=CC(=O)CC[C@]4(C)[C@H]3CC[C@]12C | inactive | inactive | inactive | inactive | inactive |
| CCN(CC)CCNc1ccc(CO)c2sc3ccccc3c(=O)c12 | 23.7 µM (active) | inactive | 18.8 µM (active) | inactive | – |
| CC(C)Cc1ccc(CC(=O)O)cc1 | inactive | inactive | inactive | inactive | inactive |
| CN1CCN(CCC(=O)N2c3ccccc3Sc3ccc(C(F)(F)F)cc32)CC1 | 23.7 µM (active) | – | – | – | – |
| NS(=O)(=O)Cc1noc2ccccc12 | inactive | inactive | inactive | inactive | inactive |
| C#C[C@]1(OC(C)=O)CC[C@H]2[C@@H]3CCC4=C/C(=N/O)CC[C@@H]4[C@H]3CC[C@@]21CC | 29.9 µM (active) | inactive | inactive | inactive | – |
| Oc1ccc(Cl)cc1Cc1cc(Cl)ccc1O | 21.1 µM (active) | 16.8 µM (active) | inactive | – | – |
| CCCCCN=C(N)N/N=C/c1c[nH]c2ccc(OC)cc12 | 7.5 µM (active) | – | – | – | – |
| CCC(Cc1c(I)cc(I)c(N)c1I)C(=O)O (stereo unspecified) | inactive | inactive | inactive | inactive | inactive |
| O=C1[C@H](CC[C@H](O)c2ccc(F)cc2)[C@@H](c2ccc(O)cc2)N1c1ccc(F)cc1 | inactive | inactive | inactive | inactive | – |
| N[C@H](C(=O)O)[C@@H](O)c1ccc(O)c(O)c1 | inactive | inactive | inactive | inactive | inactive |
| CCCCNC(=O)NS(=O)(=O)c1ccc(N)cc1 | inactive | inactive | inactive | inactive | inactive |
| O=C1OC(CN2CCOCC2)CN1/N=C/c1ccc([N+](=O)[O-])o1 (stereo unspecified) | inactive | inactive | inactive | inactive | inactive |
| COC(=O)C(c1ccccc1Cl)N1CCc2sccc2C1 (stereo unspecified) | inactive | inactive | inactive | inactive | inactive |
| O=C(O)P(=O)(O)O | inactive | inactive | inactive | inactive | inactive |
| CCCCC(CC)CN1CN(CC(CC)CCCC)CC(C)(N)C1 (stereo unspecified) | inactive | inactive | inactive | inactive | inactive |
| CN1CCN(c2cc3c(cc2F)c(=O)c(C(=O)O)cn3-c2ccc(F)cc2)CC1 | inactive | inactive | inactive | inactive | inactive |
| CC1(COc2ccc(CC3SC(=O)NC3=O)cc2)CCCCC1 (stereo unspecified) | inactive | inactive | inactive | inactive | inactive |

| SMILES | Potency [1] | Potency [2] | Potency [3] | Potency [4] | Potency [5] |
| --- | --- | --- | --- | --- | --- |
| CC(C)(C)CC(C)(C)c1ccc(O)c(-n2nc3ccccc3n2)c1 | inactive | inactive | inactive | inactive | inactive |
| CC(=O)Nc1ccc(CC(=O)O)cc1 | inactive | inactive | inactive | inactive | inactive |
| O=C(O)C(Cc1cc(I)c(O)c(I)c1)c1ccccc1 (stereo unspecified) | inactive | inactive | inactive | inactive | inactive |
| COc1ccc(CN(CCN(C)C)c2ncccn2)cc1 | inactive | inactive | inactive | inactive | inactive |
| NC(=O)C1(N2CCCCC2)CCN(CCCC(=O)c2ccc(F)cc2)CC1 | inactive | inactive | inactive | inactive | inactive |
| CC(C)NCC(O)c1ccc2ccccc2c1 (stereo unspecified) | inactive | inactive | inactive | inactive | inactive |
| C=C1c2cccc(O)c2C(O)=C2C(=O)[C@]3(O)C(O)=C(C(N)=O)C(=O)[C@@H](N(C)C)[C@@H]3[C@@H](O)[C@H]12 | inactive | inactive | inactive | inactive | inactive |
| CCN(CC)CCNC(=O)COc1ccc(OC)cc1 | inactive | inactive | inactive | inactive | inactive |
| C=C[C@H]1CN2CC[C@H]1C[C@@H]2[C@@H](O)c1ccnc2ccc(OC)cc12 | inactive | inactive | inactive | inactive | inactive |
| CCOc1ccccc1OCCN[C@H](C)Cc1ccc(OC)c(S(N)(=O)=O)c1 | inactive | inactive | inactive | inactive | inactive |
| CC(=O)NCCCCCC(=O)O | inactive | inactive | inactive | inactive | inactive |
| CC(CNC1CCCCC1)OC(=O)c1ccccc1 (stereo unspecified) | inactive | inactive | inactive | inactive | inactive |
| O=C(Nc1cccc(C2=NCCN2)c1)Nc1cccc(C2=NCCN2)c1 | inactive | inactive | inactive | inactive | inactive |
| NCCNC(=O)c1ccc(Cl)cn1 | inactive | inactive | inactive | inactive | inactive |
| CC(=O)Oc1ccc(C)cc1 | inactive | inactive | inactive | inactive | inactive |
| CN(C)CCN1C(=O)c2ccccc2N(C)c2ccccc21 | inactive | inactive | inactive | inactive | inactive |
| CCNC(=O)NCc1cccc(Cl)c1 | inactive | inactive | inactive | inactive | inactive |
| OCCOCCN1CCN(C2=Nc3ccccc3Sc3ccccc32)CC1 | inactive | inactive | inactive | inactive | inactive |
| CCCCCCCC/C=C\CCCCCCCCN | inactive | inactive | inactive | inactive | inactive |
| Cc1cc2c(OCC(CNC(C)(C)C)OC(=O)c3ccccc3)cccc2[nH]1 (stereo unspecified) | inactive | inactive | inactive | inactive | inactive |
| CNCCc1ccccn1 | inactive | inactive | inactive | inactive | inactive |
| OC(C#CCN1CCCC1)(c1ccccc1)c1ccccc1 | inactive | inactive | inactive | inactive | inactive |
| CCc1ccc(C(=O)C(C)CN2CCCCC2)cc1 (stereo unspecified) | inactive | inactive | inactive | inactive | inactive |
| Nc1ccc(S(=O)(=O)NCc2ccccc2)cc1 | inactive | inactive | inactive | inactive | inactive |

| SMILES | Potency [1] | Potency [2] | Potency [3] | Potency [4] | Potency [5] |
| --- | --- | --- | --- | --- | --- |
| CC(C)[N+](C)(C)CC(O)COc1cccc2ccccc12 (stereo unspecified) | inactive | inactive | inactive | inactive | inactive |
| CCCCC(CC)COC(=O)/C=C/c1ccc(OC)cc1 (stereo unspecified) | inactive | inactive | inactive | inactive | inactive |
| O=C(NCCc1c[nH]c2ccccc12)c1cccnc1 | inactive | inactive | inactive | inactive | inactive |
| CCCCOC(=O)CC(CC(=O)OCCCC)(OC(C)=O)C(=O)OCCCC | inactive | inactive | inactive | inactive | inactive |
| CCCCCCCCCCCCCCC[C@H](O)[C@@H](N)CO | inactive | inactive | inactive | inactive | inactive |
| COc1ccc2c(c1)c1c3n2CCN(C)C3=NCC1 | inactive | inactive | inactive | inactive | inactive |
| Cc1cc(CC(=O)O)c(C)n1-c1ccc(Cl)cc1 | inactive | inactive | inactive | inactive | inactive |
| C/C=C/C=N/NC(=O)c1ccncc1 | inactive | inactive | inactive | inactive | inactive |
| CCCCN=C(N)N=C(N)N | inactive | inactive | inactive | inactive | inactive |
| CCC1NC(=O)c2cc(S(N)(=O)=O)c(Cl)cc2N1 (stereo unspecified) | inactive | inactive | inactive | inactive | inactive |
| COc1ccc(C(Cl)=C(c2ccc(OC)cc2)c2ccc(OC)cc2)cc1 | inactive | inactive | inactive | inactive | inactive |
| COc1ccc(/C=N/NC(=O)c2ccncc2)cc1OC | inactive | inactive | inactive | inactive | inactive |
| CCN(CC)CCOC(=O)C1(c2ccccc2)CCCC1 | inactive | inactive | inactive | inactive | inactive |
| CC1(C)OC[C@@H]2O[C@@]3(C(=O)O)OC(C)(C)O[C@H]3[C@@H]2O1 | inactive | inactive | inactive | inactive | inactive |
| NS(=O)(=O)c1ccc(Cl)c(S(N)(=O)=O)c1 | inactive | inactive | inactive | inactive | inactive |
| C[C@@H](O)[C@H]1C(=O)N2C(C(=O)O)=C(S[C@@H]3CN[C@H](CNS(N)(=O)=O)C3)[C@H](C)[C@H]12 | inactive | inactive | inactive | inactive | inactive |
| C[N+]1(C)CCC(=C(c2ccccc2)c2ccccc2)CC1 | inactive | inactive | inactive | inactive | inactive |
| C[C@@H](O)[C@H]1C(=O)N2C(C(=O)O)=C([C@H]3CCCO3)S[C@H]12 | inactive | inactive | inactive | inactive | inactive |
| CN1CCN(c2c(F)cc3c(=O)c(C(=O)O)cn4c3c2SCC4)CC1 | inactive | inactive | inactive | inactive | inactive |
| CC(=O)O[C@]1(C(C)=O)CC[C@H]2[C@@H]3C=C(C)C4=CC(=O)CC[C@]4(C)[C@H]3CC[C@@]21C | inactive | inactive | inactive | inactive | inactive |
| CC(C)CCCC(C)N (stereo unspecified) | inactive | inactive | inactive | inactive | inactive |
| CCN1CCN(C(=O)N[C@@H](C(=O)N[C@@H]2C(=O)N3C(C(=O)O)=C(CSc4nnnn4C)CS[C@H]23)c2ccc(O)cc2)C(=O)C1=O | inactive | inactive | inactive | inactive | inactive |
| Cc1cccc(C)c1NC(=O)CN1CCCCCC1 | inactive | inactive | inactive | inactive | inactive |
